Measurements published in PubChem BioAssay AID1159580 (chemical genetic matrix, 2015).
The campaign covered roughly 5,500 compounds. About 2,000 (36%) were called active. Not shown: some 18% with an inconclusive outcome. No stated cut-off is given here; in the data, active means normalized growth mostly below about 0.91 (no sharp cut-off); inconclusive means no clear call, values can overlap the other calls; inactive means mostly above about 0.92. Some of the results follow.

Test: chemical genetic growth profiling, strain panel (AID 1159580);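 further: tested at 20 µM; growth read once vehicle control cultures reached saturation at 30 °C; 1 = growth at the plate median or of vehicle wells; lower values mean less growth of the strain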
Conditions: growth OD

Measured: normalized growth

COc1cc(-c2coc3cc(O[C@@H]4O[C@H](CO)[C@@H](O)[C@H](O)[C@H]4O)c(OC)c(O)c3c2=O)cc(O)c1OC
inactive: S. cerevisiae deletion strains, locus YJR066W, strain TOR1, hits give low values 0.988 | S. cerevisiae deletion strains, locus YKL009W, strain mrt4, hits give low values 1.02 | S. cerevisiae deletion strains, locus YKL068W, hits give low values 0.995 | S. cerevisiae deletion strains, locus YKL085W, strain MDH1 (second series), hits give low values 0.997 | S. cerevisiae deletion strains, locus YKL085W, strain MDH1, hits give low values 0.997 | S. cerevisiae deletion strains, locus YKL160W, strain elf1, hits give low values 0.993 | S. cerevisiae deletion strains, locus YKR001C, strain vps1, hits give low values 1.01 | S. cerevisiae deletion strains, locus YKR026C, strain gcn3, hits give low values 0.997 | S. cerevisiae deletion strains, locus YKR091W, strain srl3, hits give low values 1 | S. cerevisiae deletion strains, locus YLL001W, strain dnm1, hits give low values 0.965 | S. cerevisiae deletion strains, locus YLL026W, hits give low values 0.995 | S. cerevisiae deletion strains, locus YLL041C, strain sdh2, hits give low values 1 | S. cerevisiae deletion strains, locus YLR027C, strain aat2, hits give low values 0.997 | S. cerevisiae deletion strains, locus YLR039C, strain RIC1, hits give low values 1.02 | S. cerevisiae deletion strains, locus YLR058C, strain SHM2, hits give low values 1.01 | S. cerevisiae deletion strains, locus YLR102C, strain apc9, hits give low values 0.994 | S. cerevisiae deletion strains, locus YLR113W, strain HOG1, hits give low values 0.975 | S. cerevisiae deletion strains, locus YLR221C, strain rsa3, hits give low values 0.993 | S. cerevisiae deletion strains, locus YLR258W, strain gsy2, hits give low values 0.984 | S. cerevisiae deletion strains, locus YLR262C, strain YPT6 (second series), hits give low values 1 | S. cerevisiae deletion strains, locus YLR262C, strain YPT6, hits give low values 1 | S. cerevisiae deletion strains, locus YLR268W, strain sec22, hits give low values 1.03 | S. cerevisiae deletion strains, locus YLR320W, strain mms22, hits give low values 0.986 | S. cerevisiae deletion strains, locus YLR330W, strain CHS5, hits give low values 1.01 | S. cerevisiae deletion strains, locus YLR342W, strain FKS1 (second series), hits give low values 1.05 | S. cerevisiae deletion strains, locus YLR342W, strain FKS1, hits give low values 0.994 | S. cerevisiae deletion strains, locus YLR357W, strain rsc2, hits give low values 0.956 | S. cerevisiae deletion strains, locus YLR370C, strain arc18, hits give low values 1 | S. cerevisiae deletion strains, locus YLR371W, strain rom2, hits give low values 1.01 | S. cerevisiae deletion strains, locus YLR384C, strain iki3, hits give low values 0.988 | S. cerevisiae deletion strains, locus YLR418C, strain cdc73, hits give low values 1.02 | S. cerevisiae deletion strains, locus YML016C, strain PPZ1, hits give low values 0.981 | S. cerevisiae deletion strains, locus YML032C, strain rad52, hits give low values 1.01 | S. cerevisiae deletion strains, locus YML120C, strain ndi1, hits give low values 0.99 | S. cerevisiae deletion strains, locus YML124C, strain tub3, hits give low values 0.99 | S. cerevisiae deletion strains, locus YMR058W, strain fet3, hits give low values 0.998 | S. cerevisiae deletion strains, locus YMR078C, strain ctf18, hits give low values 0.981 | S. cerevisiae deletion strains, locus YMR125W, strain sto1, hits give low values 0.99 | S. cerevisiae deletion strains, locus YMR129W, hits give low values 0.996 | S. cerevisiae deletion strains, locus YMR205C, strain PFK2, hits give low values 0.981 | S. cerevisiae deletion strains, locus YMR223W, strain ubp8, hits give low values 1 | S. cerevisiae deletion strains, locus YMR231W, strain pep5, hits give low values 0.997 | S. cerevisiae deletion strains, locus YMR307W, strain GAS1, hits give low values 1.04 | S. cerevisiae deletion strains, locus YNL067W, strain RPL9B, hits give low values 0.994 | S. cerevisiae deletion strains, locus YNL071W, strain lat1, hits give low values 1.01 | S. cerevisiae deletion strains, locus YNL128W, strain TEP1, hits give low values 1.01 | S. cerevisiae deletion strains, locus YNL183C, strain NPR1, hits give low values 0.962 | S. cerevisiae deletion strains, locus YNL209W, strain ssb2, hits give low values 0.989 | S. cerevisiae deletion strains, locus YNL233W, strain BNI4, hits give low values 1 | S. cerevisiae deletion strains, locus YNL248C, strain rpa49, hits give low values 0.988 | S. cerevisiae deletion strains, locus YNL250W, strain rad50, hits give low values 0.964 | S. cerevisiae deletion strains, locus YNL271C, strain bni1, hits give low values 0.978 | S. cerevisiae deletion strains, locus YNL298W, strain CLA4, hits give low values 0.989 | S. cerevisiae deletion strains, locus YNL307C, strain MCK1, hits give low values 0.99 | S. cerevisiae deletion strains, locus YNL322C, strain KRE1 (second series), hits give low values 0.977 | S. cerevisiae deletion strains, locus YNR049C, strain mso1, hits give low values 1.01 | S. cerevisiae deletion strains, locus YNR052C, strain pop2, hits give low values 0.964 | S. cerevisiae deletion strains, locus YOL012C, strain htz1 0.807 | S. cerevisiae deletion strains, locus YOL147C, strain pex11, hits give low values 1.01 | S. cerevisiae deletion strains, locus YOR001W, strain rrp6, hits give low values 0.948 | S. cerevisiae deletion strains, locus YOR061W, strain CKA2, hits give low values 0.999 | S. cerevisiae deletion strains, locus YOR069W, strain VPS5, hits give low values 0.986 | S. cerevisiae deletion strains, locus YOR070C, strain gyp1, hits give low values 1.01 | S. cerevisiae deletion strains, locus YOR080W, strain dia2, hits give low values 0.988 | S. cerevisiae deletion strains, locus YOR083W, strain WHI5, hits give low values 1.02 | S. cerevisiae deletion strains, locus YOR106W, strain vam3, hits give low values 0.98 | S. cerevisiae deletion strains, locus YOR136W, strain idh2, hits give low values 0.992 | S. cerevisiae deletion strains, locus YOR144C, strain elg1, hits give low values 0.996 | S. cerevisiae deletion strains, locus YOR184W, strain ser1, hits give low values 1.05 | S. cerevisiae deletion strains, locus YOR231W, strain MKK1, hits give low values 1.05 | S. cerevisiae deletion strains, locus YOR265W, strain rbl2, hits give low values 1.01 | S. cerevisiae deletion strains, locus YOR270C, strain vph1, hits give low values 1.02 | S. cerevisiae deletion strains, locus YOR290C, strain snf2, hits give low values 1 | S. cerevisiae deletion strains, locus YOR316C, strain cot1, hits give low values 0.985 | S. cerevisiae deletion strains, locus YPL051W, strain arl3, hits give low values 0.961 | S. cerevisiae deletion strains, locus YPL055C, strain LGE1, hits give low values 1.05 | S. cerevisiae deletion strains, locus YPL078C, strain atp4, hits give low values 0.993 | S. cerevisiae deletion strains, locus YPL106C, strain sse1, hits give low values 0.962 | S. cerevisiae deletion strains, locus YPL240C, strain hsp82, hits give low values 1 | S. cerevisiae deletion strains, locus YPL256C, strain CLN2, hits give low values 1.02 | S. cerevisiae deletion strains, locus YPR119W, strain clb2, hits give low values 0.982 | S. cerevisiae deletion strains, locus YPR141C, strain kar3, hits give low values 0.977 | S. cerevisiae deletion strains, locus YPR163C, strain tif3, hits give low values 0.986 | S. cerevisiae deletion strains, locus YPR167C, strain met16, hits give low values 0.993 | S. cerevisiae deletion strains, strain wtn01, hits give low values 1.01 | S. cerevisiae strains, strain wild type, hits give low values 1.01
